In PubChem BioAssay AID651784 (National Center for Advancing Translational Sciences (NCATS), 2012):
Results filed as inconclusive are left out. Active and inactive are the calls of the source. Calls follow the shape of the dose curve; as a rule, active = well fitted inhibition curve with a large enough effect; inconclusive = small, poorly fitted or top-dose-only effect; inactive = no such curve, though single readings can be large or run the other way.

Test: Acumen qHTS Assay for Inhibitors of the mTORC1 Signaling Pathway in MEF (Tsc2-/-, p53-/-) Cells: Hit Validation;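 also: phospho-rpS6 Ser235/236 immunofluorescence normalized to propidium iodide cell count; nearly all actives have a fitted effect of over 65% in size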;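 as to activity change, negative = inhibition: cells exposed to compound for 24 hours; plate controls were DMSO for no effect and 7.5 nM rapamycin control for full effect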
Settings: Acumen imaging; activity change, negative = inhibition: at 37.3 µM (top of the series)
Potency is read from the fitted curve at half-maximal effect.

| SMILES | activity change, negative = inhibition [%] | Potency |
| --- | --- | --- |
| Cc1cc(C)cc(NC(=O)c2cnn(-c3ccc(C)c(C)c3)c2C2CCNCC2)c1 | -31.5 | – |
| CCc1nn(CC(=O)NCc2ccccc2)c(=O)c2cccn12 | 5.81 | – |
| CC(C)c1ccc(NS(=O)(=O)c2ccc3nc(-c4ccccc4)[nH]c3c2)cc1 | -0.821 | – |
| CCN(CC)CCn1c(=N)n(CC(O)COc2ccccc2C)c2ccccc21 (stereo unspecified) | – | 4.65 µM (active) |
| CCSc1oc(-c2ccc(F)cc2)nc1S(=O)(=O)c1ccc(C)cc1 | -25.8 | – |
| COc1ccc(OC)c(NC(=O)c2nnn(CC(=O)Nc3ccc(C(C)C)cc3)c2N)c1 | -27.6 | – |
